The record followed here is PubChem BioAssay AID598 (SRMLSC, 2007).

Among all 85,000 compounds or so, about 5,100 (6%) were called active. What follows is part of a selection rich in actives, with near analogues and random picks from the rest. Values without a mark were called inactive.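 Rule for the calls: active = viability at or below 40%; inactive = viability above 40%.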

This test in a line: proliferation blockers of H69AR lung cancer cells, primary screen, cell-based, human, 86K library (AID 598).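 Note: multidrug resistant small cell line overexpressing MRP-1 efflux transporter; 100% = mean luminescence of untreated control wells.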 The settings on record: H69AR lung tumor viability, ATP luminescence, 72 h; at 10 µM; active compounds read low.
By viability is commonly meant a read-out of living cells in per cent, often relative to untreated cells. For the compound `CC(C)(C)c1ccc(OC2=CS(=O)(=O)c3ccccc32)cc1`, the viability was 88%.

`COc1ccc(-n2nnnc2SCC(=O)Nc2ccccc2)cc1`: the viability is 103%. To `Cc1nnc(NC(=O)CSc2nccn2-c2cccc(C)c2C)s1` belongs 29.5% (active); to `Cc1ccc(Nc2nnc(SCc3ccccc3)s2)cc1`, 98.2%; to `CCOCN(C(=O)Cn1c(C(C)O)nc2ccccc21)c1c(C)cccc1CC` (stereo not drawn), 62.8%. To `O=C(Nc1ccc2ccccc2c1)Nc1ccc2snnc2c1` belongs 7.33% (active); to `Cn1c(SCC(=O)N2CCCc3ccccc32)nc2ccccc2c1=O`, 62.9%. To `COc1ccccc1C(=O)N1CC2(C)CC1CC(C)(C)C2` (stereo not drawn) belongs 84.2%; to `O=S(=O)(Cc1cc(Sc2ccccc2)nc(-c2ccccc2)n1)c1ccccc1`, 84.3%; to `COc1ccc(C2C(C(=O)N3CCN(c4ccc(OC)cc4)CC3)c3ccccc3C(=O)N2C)cc1` (stereo not drawn), 32.2% (active). As to `CCCn1c(C(Cc2ccccc2)NC(=O)COC)nc2ccccc21` (stereo not drawn), the viability was 92.9%. For `CN(C)CCNC(CC(=O)Nc1ccc(Cl)c(Cl)c1)C(=O)O` (stereo not drawn), the viability is 99.7%. In the case of `O=C(Nc1ccc2c(c1)OCCO2)C(c1ccc(F)cc1)N1CCCCC1` (stereo not drawn), the viability was 99.9%. Turning to `N=c1c2c3c(sc2nc2n1CCCCC2)CCCC3`, the viability is 84%.

With `COc1ccc(C(C#N)Nc2ccccc2C)cc1` (stereo not drawn), the viability was 88.9%. To `CC(=O)N1CCCc2cc(S(=O)(=O)CCC(=O)N3CCN(c4ccccc4)CC3)ccc21` belongs 86.6%.

On to `CCOc1ccccc1C(=O)NCc1ccco1`, for which the viability was 74.1%.

As for `CCOc1ccccc1NC(=O)C1CCCN(C(=O)Nc2ccccc2)C1` (stereo not drawn), the viability was 61.5%. The result for `O=C1NC(Nc2nc3ccccc3s2)(C(F)(F)F)C(=O)N1C1CCCCC1` (stereo not drawn) reads 13.4% (active); that for `CCOC(=O)Cn1c(N)c(C(=O)OC)sc1=S`, 105%; that for `O=C(c1ccco1)N1CCN(C(=O)C2CCCN(S(=O)(=O)c3cccc4nsnc34)C2)CC1` (stereo not drawn), 91.1%. To `CN1CCN(C(=O)Cn2c(C(F)(F)F)nc3ccccc32)CC1` belongs 96.4%; to `Cc1nn(-c2ccccc2)c2sc(C(=O)N(Cc3ccco3)C(C)C(=O)NC(C)(C)C)cc12` (stereo not drawn), 7.03% (active); to `O=c1[nH][nH]c(C(F)(F)F)c1C=NCc1ccccc1Cl`, 81.2%.

As to `Cc1noc(C)c1S(=O)(=O)N(CC(=O)Nc1ccc2c(c1)OCCO2)c1ccc(C(C)C)cc1`, the viability was 56.8%.

On to `CCCCc1nnc(NC(=O)CSc2nc(C)cc(=O)[nH]2)s1`, for which the viability was 92.2%.

For the compound `Cc1ccc(-n2cc3ccc([N+](=O)[O-])cc3n2)cc1`, the viability is 76.8%. The result for `CCOC(=O)Cc1csc(NC(=O)CSc2nnc(-c3cccnc3)n2Cc2ccco2)n1` reads 100%; that for `O=C(CC(O)(C(F)(F)F)C(F)(F)F)Nc1ccc(Cl)c(Cl)c1`, 1.49% (active); that for `Cc1cc(C)n(C(=O)CCNC(=O)c2ccccc2Cl)n1`, 104%. The result for `O=C(Nc1nnc(SCc2ccccc2)s1)c1ccco1` reads 96%; that for `CCOC(=O)c1ccc(-n2c(C)nc3c(cnn3-c3ccccc3C)c2=O)cc1`, 96.7%. The result for `Cc1nc2ccc(C(=O)O)cc2[nH]1` reads 91.7%. Consider `COCCNc1nc(-n2nc(C)cc2C)nc2sc3c(c12)CCCC3`, for which the viability was 6.95% (active). The result for `N#Cc1c(NC(=O)CSc2nc3ccccc3c(=O)n2Cc2ccco2)sc2c1CCCC2` reads 3.86% (active); that for `Cc1ccc(S(=O)(=O)c2c(COC(=O)c3cccc(Cl)c3)c(-c3ccccc3)nn2C)cc1`, 87.9%; that for `CCSc1nc(-c2ccc(OC)cc2)cc(-c2ccc(OC)cc2)c1C#N`, 88%. The result for `Cc1cc(Oc2ccccc2)nc(N2CCOCC2)n1` reads 94.1%. To `O=C(COc1ccc(Cl)cc1)NCCSc1ccccc1` belongs 95.3%.

Consider `Cc1ccc(OCc2nnc(NC(=O)OCC(C)C)s2)cc1`, for which the viability was 102%. Regarding `CCOC(=O)c1[nH]c(C)c(C(=O)OCC(=O)N2c3ccccc3CC2C)c1C` (stereo not drawn), the viability is 87%. With `CCOCc1nnc(NC(=O)CSc2ccc(C)cc2)s1`, the viability is 94.8%. The result for `Cc1ccc(-c2cnc(NC(=O)CCC(=O)N(C)Cc3ccccc3)n2C)cc1` reads 100%. The result for `COc1cccc2cc(C(=O)N3CCN(C(=O)c4ccccc4)CC3)c(=O)oc12` reads 89.3%. `COc1ccc(CN2CCCCC2C)cc1OC` (stereo not drawn): the viability is 105%. To `CNC(=O)CSc1nnc(CCc2ccccc2)n1-c1ccccc1` belongs 83.2%. On to `CCN(c1ccccc1)S(=O)(=O)c1ccc(NC(=O)C(C)(C)C)cc1`, for which the viability was 34.8% (active).

As for `Cc1cccc(C2c3c(n(C)c(=O)n(C)c3=O)N=C3c4ccccc4C(=O)C32)c1` (stereo not drawn), the viability is 4.39% (active). For the compound `CCN1CCN(c2c(Cl)cccc2NC(=O)c2ccc(Br)o2)CC1`, the viability is 90.5%.

In the case of `Cc1ccoc1C(=O)Nc1cccc(Oc2ccccc2)c1`, the viability was 112%. The result for `O=C(NCc1cccnc1)c1cn(-c2ccccc2)nc1-c1cccs1` reads 9.99% (active). As to `Cc1cccc(NC(=O)CSc2nnc(NC(=O)CN3CCOCC3)s2)c1`, the viability was 79.3%. The result for `O=C(N/N=C/c1ccc(O)cc1)/C(=C/c1ccc([N+](=O)[O-])cc1)NC(=O)c1ccccc1` reads 88.2%; that for `C=CCn1c(N)c(S(=O)(=O)c2cccs2)c2nc3ccccc3nc21`, 76.4%. The result for `c1ccc2c(-c3nn4nnnc4c4ccccc34)cccc2c1` reads 64.8%.

Turning to `C=C(Cl)COC(=O)C1C2C=CC(C2)C1C(=O)O` (stereo not drawn), the viability is 101%. To `CS(=O)(=O)N(CC(=O)N1CCN(c2ccc(F)cc2)CC1)C1CCCCC1` belongs 92%. With `Cn1c(CCN2CCCCCC2)nc2cc(NC(=O)Nc3ccccc3)ccc21`, the viability is 9.15% (active). To `CCCCCCNCCn1cnc2c(N)ncnc21` belongs 105%. The result for `Cc1cccc2c1N(CC(=O)OC(C)C)C(=O)C2=O` reads 71.7%.

As to `O=C(NCc1ccco1)c1ccc(Cn2c(=O)c3sccc3n(Cc3ccc(F)cc3)c2=O)cc1`, the viability is 82.3%. The result for `Cc1[nH]n(-c2ccc(Cl)cc2)c(=O)c1/C=N/n1c(C)nc2ccccc2c1=O` reads 50.4%; that for `O=C1c2ccccc2C(=O)N1CCCc1nc(-c2ccccc2)no1`, 95.5%; that for `N=c1n(Cc2ccc(Cl)cc2)c2ccccc2n1CC(O)c1ccco1` (stereo not drawn), 14.7% (active). To `CCC(c1nnnn1Cc1ccco1)N(CCc1ccccc1)Cc1cc2cccc(C)c2[nH]c1=O` (stereo not drawn) belongs 67.3%; to `CC(C)n1c(-c2cccs2)nc2ccccc21`, 89.8%. `CCN1C(=O)/C(=C2\SC(N3CCCCC3)=NC2=O)c2ccccc21`: the viability is 67.4%.

As to `OC(CNCC1CCCO1)Cn1c2ccc(Br)cc2c2cc(Br)ccc21` (stereo not drawn), the viability was 1.09% (active). The result for `O=C(CSc1nnc(-c2cccnc2)n1Cc1ccco1)c1ccc(Cl)cc1` reads 95.3%. Take `COc1cc(C2CC(=O)c3cnc(NC(C)=O)nc3C2)cc(OC)c1OC` (stereo not drawn): the viability is 74%. In the case of `C/C(=N\NC(=O)c1nc(C)cc(C)n1)c1ccccc1`, the viability was 99.7%. To `CCN1CCN(C(=O)C2(NC(=O)Nc3cccc(F)c3)CCCCC2)CC1` belongs 90.9%; to `CCOC(=O)c1c(NC(=O)CSc2nnc(CNc3ccc(C)cc3C)o2)sc(C)c1C`, 92.8%; to `COc1cccc(N=c2oc3c(C)ncc(CO)c3cc2C(N)=O)c1`, 68%. For `CCCC(=O)Nc1ccc(C(=O)NCCCn2ccnc2)cc1`, the viability was 15.8% (active). Consider `N#CC1=C(N)N(c2ccccc2)C2=C(C(=O)CCC2)C1c1ccccc1` (stereo not drawn), for which the viability was 40.4%. The result for `CCCCn1c(SCC(=O)N2CCC(C(=O)OCC)CC2)nc2cc(S(N)(=O)=O)ccc21` reads 48.4%; that for `CN(C)S(=O)(=O)c1ccc(NC(=O)COC(=O)c2n[nH]c3ccccc23)cc1`, 78.6%. The result for `Cc1cc(C)nc(-n2nc(C)cc2NC(=O)c2ccc(Br)o2)n1` reads 36.5% (active); that for `CCCCNC(=O)C1(c2ccc(OC)cc2)CCOCC1`, 93.8%; that for `Cc1ccc(C(CC(=O)O)Nc2nc(N3CCCCC3)nc(N3CCCCC3)n2)cc1` (stereo not drawn), 108%. To `CCN(c1ccccc1)S(=O)(=O)c1ccc(N)cc1` belongs 89.9%; to `CNC(=O)c1ccc2nc(NC(C)=O)sc2c1`, 99%; to `CCn1nccc1C(=O)Nc1ccc(Cl)c(Cl)c1`, 77%. Take `Cc1[nH][nH]c(=O)c1C(c1ccc(-c2ccc(Cl)cc2)o1)c1c(C)[nH][nH]c1=O`: the viability is 1.92% (active). The result for `N#Cc1c2c(c(N3CCN(CCO)CC3)n3c1nc1ccccc13)CCCC2` reads 85.5%; that for `Clc1ccc(COn2c(-c3ccc(Cl)cc3Cl)nc3ncccc32)cc1`, 56.5%. The result for `CC(C)(C)n1nnnc1C(c1ccc(Cl)cc1)N1CCSCC1` (stereo not drawn) reads 82.5%. The result for `O=C(CN1CCN(S(=O)(=O)/C=C/c2ccccc2)CC1)NC(=O)NCc1ccco1` reads 93.8%.

For the compound `COc1cccc(OCC(=O)Nc2ccccc2C(N)=O)c1`, the viability is 85.5%.

For the compound `CCCc1nc(NCc2ccc3c(c2)OCO3)c2nnn(Cc3ccccc3Cl)c2n1`, the viability is 24.6% (active). The result for `CCOC(=O)C(C)n1cnc2sc(C)c(C)c2c1=O` (stereo not drawn) reads 89.3%; that for `COc1cc(OC)cc(-c2cc3nc(C4CCN(C(=O)OC(C)(C)C)CC4)cc(=O)n3[nH]2)c1`, 106%.
